The source of these data is PubChem BioAssay (NCATS).

SMILES strings stand for the structures. Results filed as inconclusive are left out. A call without a number means that no potency is given here. Unmarked numbers belong to inactive results. Activity calls are given as the source filed them. The call rests on the fitted dose curve; in most records, active means well fitted cell-killing curve with a large enough effect; inconclusive means small, poorly fitted or top-dose-only effect, or effect the other way; inactive means flat fitted curve, though single readings scatter.

The test has as its system Es-2. The test is described as follows: Primary qHTS to identify gynecologic anti-cancer compounds using libraries of approved drugs and bioactive compounds (AID 1345084). Further: nearly all actives have a fitted effect of over 55% in size. To be noted: Gynecologic cancer cell panel viability, ATPlite luminescence, 48 h; series mostly up to 57.5 µM. The method, boiled down: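 In this quantitative HTS, cell killing is estimated from loss of ATP-dependent luciferase light. Cells see five compound concentrations over a 48 h exposure.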
Background: In qHTS, concentration-response curves come from the screen itself.
As to `NC(=O)NC(=O)Cc1ccccc1`, the Potency result is “inactive”.

On to `NC(=O)NNc1ccccc1`, for which the Potency result is “inactive”.

Consider `N[C@H](C(=O)O)c1ccc(O)cc1`, for which the Potency entry was “inactive”.

Consider `NC(=O)c1ncn([C@@H]2O[C@H](CO)[C@@H](O)[C@H]2O)n1`, for which the Potency entry is “inactive”.

As to `Nc1ccc(S(=O)(=O)NC(=O)c2ccccc2)cc1`, the Potency result is “inactive”.

As to `N[C@H]1C(O)O[C@H](CO)[C@@H](O)[C@@H]1O` (some centres not stated), the Potency result was “inactive”.

For `O=S(=O)(O)NC1CCCCC1`, the Potency result was “inactive”.

`OC[C@H]1O[C@@H](O[C@@H]2[C@@H](CO)O[C@](O)(CO)[C@H]2O)[C@H](O)[C@@H](O)[C@H]1O`: the Potency result is “inactive”.

With `CN(C)CCCO[C@@H]1[C@H]2OC(C)(C)O[C@H]2O[C@@H]1C(O)CO` (some centres not stated), the Potency entry is “inactive”.

Turning to `C[C@@H]1CC[C@@]2(OC1)O[C@H]1C[C@H]3[C@@H]4CC[C@H]5C[C@@H](O)CC[C@]5(C)[C@H]4CC(=O)[C@]3(C)[C@H]1[C@@H]2C`, the activity change, negative = cytotoxicity is -0.456% [at 6.55 µM].

Regarding `CSc1ccc2c(c1)N(CCC1CCCCN1C)c1ccccc1S2` (configuration not stated), the Potency result was “inactive”.

`CC1=C(CC(=O)O)c2cc(F)ccc2/C1=C\c1ccc(S(C)=O)cc1` (configuration not stated): the Potency result is “inactive”.

As to `COCCOC(=O)C1=C(C)NC(C)=C(C(=O)OC/C=C/c2ccccc2)C1c1cccc([N+](=O)[O-])c1` (configuration not stated), the Potency entry is “inactive”.

Consider `C[C@H]1O[C@@H](n2cc(F)c(=O)[nH]c2=O)[C@H](O)[C@@H]1O`, for which the Potency entry is “inactive”.

As for `Cc1cc(N)c2ccccc2[n+]1CCCCCCCCCC[n+]1c(C)cc(N)c2ccccc21`, the Potency result was “inactive”.

On to `O=S(=O)(O)c1cc(I)c(O)c2ncccc12`, for which the Potency result is “inactive”.

On to `CN1[C@@H]2CC(OC(=O)[C@H](CO)c3ccccc3)C[C@H]1[C@@H]1O[C@@H]12` (some centres not stated), for which the Potency entry is “inactive”.
